TGFb inhibitor – inhibitors of TGF-b signaling; Potency, µM (titrated, usually from 46.1 µM), actives largely listed as inhibitors; AID 588855; 1.2% of 410,000 active; HepG2 CAGA-GFP TGF-b/SMAD3 reporter, GFP fluorescence, 18 h; TGF-beta stimulated, 500 pg/mL final; note: nearly all actives have a fitted effect of over 65% in size
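Using HEPG2 CAGA-GFP reporter cells at 1000 cells/well, we pinned test compounds, stimulated with recombinant TGF-beta (500 pg/mL final) and measured total well GFP after 18 h.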
TDP1 cell noCPT – qHTS for Inhibitors of human tyrosyl-DNA phosphodiesterase 1 (TDP1): qHTS in cells in absence of CPT; DT40 Tdp1-/- hTDP1 cells, no CPT, ATP luminescence, 48 h; Potency, µM (doses to about 46.2 µM), hits mostly inhibitors; 15% of 420,000 active; note: nearly all actives have a fitted effect of over 55% in size
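DT40 Tdp1-/-;hTDP1 cells, no CPT (DMSO vehicle only), 400 cells/well; compounds pin-transferred; ≥48 hr, 37 °C; CellTiter-Glo 30 min RT dark, luminescence read.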
DT40 TDP1 CPT – growth inhibition of DT40 Tdp1-/-;hTDP1 cells with camptothecin (screen for TDP1 inhibitors); chicken DT40 Tdp1-/-;hTDP1 cells + 20 nM CPT, ATP luminescence, 48 h; Potency, µM (doses to about 46.2 µM), actives largely listed as inhibitors; 12% of 420,000 active; AID 686979; note: nearly all actives have a fitted effect of over 55% in size
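Chicken DT40 Tdp1-/- cells complemented with human TDP1, 400 cells/well, exposed to compounds plus 20 nM camptothecin for at least 48 h at 37 C; viability read as ATP content by CellTiter-Glo luminescence.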
HT1080NT lethal – kills 2HG-producing HT-1080-NT fibrosarcoma cells; HT-1080-NT fibrosarcoma viability, CellTiter-Glo ATP luminescence, 48 h; Potency, µM (doses to about 46.1 µM), hits mostly cytotoxic; 1.6% of 360,000 active; AID 686970;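 note: NT is the 2HG producing partner of a matched IDH1 knockdown line; nearly all actives have a fitted effect of over 55% in size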
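Read-out is CellTiter-Glo luminescence after 10 minutes at room temperature, following 48 hours' compound treatment of HT-1080-NT cells (750 cells/well, RPMI, 5% FBS, 37 degrees C).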
HepG2 viability – counter-screen for TGF-b inhibitors: cytotoxicity in HepG2 cells; Potency, µM (doses to about 46.1 µM), hits mostly cytotoxic; 0.76% of 410,000 active; AID 588856; HepG2 CAGA-GFP viability, ATP luminescence, 18 h
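HepG2 CAGA-GFP cells (1000/well, DMEM with 1% FBS) received compound, then TGF-beta at 500 pg/mL final, and were incubated 18 hours at 37 degrees C. Viability was read by CellTiter-Glo luminescence. Media-only wells were set as complete cell-killing and DMSO as no toxicity.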
HT1080 IDH1KD tx – toxicity to HT-1080 IDH1 knockdown cells (counter line) | HT-1080 IDH1 knockdown viability, ATP luminescence, 48 h | 2% of 360,000 active | Potency, µM (doses to about 46.1 µM), usual class: cytotoxic
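CellTiter-Glo luminescence after 48 h compound exposure at 37 degrees C of IDH1-knockdown HT-1080 cells in 5% FBS RPMI. %Activity scaled between DMSO wells and cell-free media wells, with curves fitted and assigned curve classes.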
Numbers stand for hits; . = inactive; ? = inconclusive; / = no result given; [ ] = remark or other dose. Shown are actives, neighbours in structure and some others; about 17% of the full set was active somewhere. Calls come from the whole dose curve; as a rule, active = well fitted curve in the direction sought with a large enough effect; inconclusive = small, poorly fitted or top-dose-only effect, or another doubt; inactive = no such curve, though single readings can be large; an effect the other way counts as inactive or inconclusive.

SMILES	TGFb inhibitor	TDP1 cell noCPT	DT40 TDP1 CPT	HT1080NT lethal	HepG2 viability	HT1080 IDH1KD tx
CCCNC(=O)Cn1cnc2sc(C(=O)NCCN(CC)CC)c(C)c2c1=O	.	.	.	.	.	.
COc1ccc(CCNC(=O)CSc2nc3scc(-c4ccccc4)c3c(=O)[nH]2)cc1	13µM	?	?	.	.	.
CCN(CC)S(=O)(=O)c1ccc(N/N=C(\C)c2cccnc2)nc1	.	.	.	.	.	.
COc1cccc(/C=N/NC(=O)c2ccoc2C)c1O	?	0.73µM	3.3µM	?	.	9.2µM
CS(=O)(=O)CCSc1ncccc1C(=O)NCc1cccs1	.	.	.	.	.	.
CCOc1cc(/C=N/NC(=O)c2ccc(N(C)S(=O)(=O)c3ccccc3)cc2)ccc1OC	.	21µM	?	.	.	.
COCCCNC(=O)C(C)N1c2cccc3cccc(c23)S1(=O)=O (centres undefined)	.	21µM	21µM	.	.	.
COCc1nc2ccccc2n1Cc1ccc(C(C)(C)C)cc1	10µM	26µM	21µM	/	.	/
COc1ccc(-c2ccc(C(=O)Nc3cccc(C(C)=O)c3)c3occc23)c(C)c1	.	8.2µM	12µM	.	.	?
CCO[C@@H]1OC(C(=O)N2CCN(C)CC2)=C[C@H](C2CCCCC2)[C@H]1CCCO	.	.	.	.	.	.
Cc1ccc(-n2c(=O)c3ccc(C(=O)NCc4ccccc4Cl)cc3n(Cc3cccc(F)c3)c2=O)cc1	.	?	?	/	.	/
C#CCn1c(=NC(=O)c2cc(Cl)sc2Cl)sc2cc(S(N)(=O)=O)ccc21	.	.	.	.	.	.
Cn1c(Sc2ccccc2Cl)c(C=O)c2ccccc21	?	?	?	.	.	.
CC(=O)n1c2c(c3ccccc31)OC(N)=C(C#N)C2c1cccc(Cl)c1Cl (centres undefined)	.	7.31µM	14.6µM	?	.	?
CCc1ccc(CCC(=O)Nc2ccc(C(=O)O)cc2)o1	.	.	.	.	.	.
COc1ccc(-c2ccc(C(=O)Nc3cccc(Oc4ccccc4)c3)c3occc23)c(C)c1	.	16µM	23µM	.	.	.
CCOC(=O)c1c(C)[nH]c(C(=O)OCc2ccc([N+](=O)[O-])cc2)c1C	.	.	?	.	.	.
CN(C)c1nc(N/N=C\c2ccc(Cl)c([N+](=O)[O-])c2)nc(Nc2ccc(F)cc2)n1	?	5.2µM	5.2µM	?	.	?
CCc1cccc(C)c1NC(=O)NC1COc2ccccc2C1 (centres undefined)	.	.	.	/	.	/
COc1c(Cl)cc(C(=O)Nc2cc(-c3nc4ccccc4[nH]3)ccc2C)cc1Cl	?	?	?	/	.	/
CCOc1cccc(C(=O)NC2=NCCS2)c1	.	.	.	.	.	?
CC(C)c1cc(C(N)=O)c(NC(=O)c2cccc(COc3ccc(Cl)cc3)c2)s1	?	?	26µM	.	.	.
COc1ccc(C(C#N)=Cc2ccc(N(C)CCC#N)cc2)cc1	.	26µM	23µM	.	.	?
CCn1c(=O)cc(OCC(=O)N2CCN(C(=O)c3ccco3)CC2)c2ccccc21	.	.	?	.	.	.
N#CC(C#N)=c1ccc2c(c1)NC1(CCCCC1)N=2	?	10µM	12µM	?	.	23µM
SMILES	TGFb inhibitor	TDP1 cell noCPT	DT40 TDP1 CPT	HT1080NT lethal	HepG2 viability	HT1080 IDH1KD tx
CN(C)c1ccc(/C=C(\C#N)C(=O)c2ccccc2)cc1	.	.	.	.	.	.
CCCCCC(=O)N1C[C@@H](O)[C@H](n2cc(-c3ccc(F)cc3)nn2)C[C@@H]1c1ccccc1	.	10µM	23µM	.	.	.
COc1ccc(N2CCN(C(=O)Cn3cnc4nc5c(cc4c3=O)CCCC5)CC2)cc1	.	.	.	/	.	/
Clc1ccc(C2Nc3cccc4cccc(c34)N2)cc1	.	?	?	.	.	.
O=C(c1ccco1)N1CCC2(CC1)CCN(c1ccccn1)CC2	/	?	.	/	/	/
COc1ccc(CCC(=O)Nc2ncc(C)s2)cc1	.	.	.	.	.	.
CCCCCCCCCCCCCCCC(=O)OC(CC(=O)O)C[N+](C)(C)C (centres undefined)	.	?	5.8µM	9.2µM	.	?
CN(C)c1ccc(C=Cc2cnccn2)cc1	.	?	.	.	.	.
N#Cc1c(-c2ccncc2)cc(-c2ccc(F)cc2)nc1N	.	.	.	.	.	.
COC(=O)Cc1coc2cc(OC)ccc12	.	.	.	.	.	.
COc1cccc(C(=O)Nc2ccc(-c3nc4ccccc4s3)cc2Cl)c1	.	?	?	/	.	/
CC1=CC(=O)C(C(C)C)=C/C1=N/OS(=O)(=O)c1ccccc1	5.01µM	0.581µM	0.581µM	8.2µM	.	5.8µM
O=C(Nc1ccc2nc(SCC(=O)N3CCOCC3)sc2c1)c1ccccc1Cl	?	18µM	?	/	.	/
COc1ccc(-c2ccnc3c(-c4ccc(F)cc4)c(C)nn23)cc1OC	.	?	.	/	.	/
COc1ccc(C(=O)NC(C(=O)OCC(=O)Nc2sccc2C(N)=O)C(C)C)cc1 (centres undefined)	.	23µM	?	.[9.24 µM]	.	.
CCC(NC(=O)c1cc(COc2cc(C)c(Cl)c(C)c2)on1)c1ccncc1 (centres undefined)	?	20.6µM	?	.	.	.
COc1cc(OC)c(NC(=O)CCc2nc(-c3cccs3)no2)cc1Cl	.	?	?	.	.	.
Cc1cccc(C(=O)Nc2ccc3nc(SCCOc4ccccc4)sc3c2)c1	?	?	?	/	.	/
N#Cc1ccc(C23CC4(C2)[C@H](CN(CC2CCCCC2)[C@@H]4c2ccccc2)C3c2ccc(Cl)nc2)cc1 (some centres undefined)	.	14.6µM	13µM	.	.	.
O=C(c1ccoc1)N1CCCC(N2CCN(c3ccc(F)cc3)CC2)C1 (centres undefined)	.	.	.	.	.	.
O=C(CSc1nc2ccc(NC(=O)c3ccccc3C(=O)O)cc2s1)Nc1c(Cl)cccc1Cl	.	.	.	.	.	.

Screens deposited in PubChem BioAssay by National Center for Advancing Translational Sciences (NCATS).
